GLS inh: blocks human kidney-isoform glutaminase activity. GLS enzymatic activity, qHTS titration. Potency, µM (doses to about 45.5 µM), for the others: at the top dose activity change, negative = inhibition, actives largely listed as inhibitors. 0.21% of 410,000 active; also: % is scaled to controls: 0 for no effect and ±100 for the full control effect
Target sequence (O94925 whole entry, looked up, canonical isoform): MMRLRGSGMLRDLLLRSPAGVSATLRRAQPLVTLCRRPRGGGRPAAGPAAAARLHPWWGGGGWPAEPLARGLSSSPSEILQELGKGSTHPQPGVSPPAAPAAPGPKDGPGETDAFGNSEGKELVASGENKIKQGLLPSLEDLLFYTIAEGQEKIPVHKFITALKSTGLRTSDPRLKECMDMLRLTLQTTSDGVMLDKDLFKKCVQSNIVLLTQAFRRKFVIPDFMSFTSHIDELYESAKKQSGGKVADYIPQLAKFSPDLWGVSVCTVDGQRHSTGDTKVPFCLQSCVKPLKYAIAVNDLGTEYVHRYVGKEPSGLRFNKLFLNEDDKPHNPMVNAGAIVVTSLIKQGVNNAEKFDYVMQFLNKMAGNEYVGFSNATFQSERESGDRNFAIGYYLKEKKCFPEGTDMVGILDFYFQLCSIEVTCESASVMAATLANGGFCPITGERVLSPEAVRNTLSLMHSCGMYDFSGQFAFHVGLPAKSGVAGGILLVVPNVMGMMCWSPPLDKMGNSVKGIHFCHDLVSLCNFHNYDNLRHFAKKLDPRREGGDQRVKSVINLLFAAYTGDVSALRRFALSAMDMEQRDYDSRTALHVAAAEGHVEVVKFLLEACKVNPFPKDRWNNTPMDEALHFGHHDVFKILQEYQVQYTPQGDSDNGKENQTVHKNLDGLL
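Glutamate formation by hKGA was monitored fluorometrically using coupled glutamate oxidase, HRP and Amplex Red. Substrate was added as 1 mM L-glutamine solution; incubation was 30 min at RT after an initial read.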
HP1b binding inh: inhibitors of HP1-beta chromodomain binding to methylated histone tails | P83916 | AlphaScreen HP1-beta / biotin-H3K9me3 peptide binding | Potency, µM (doses to about 114 µM), inactives show at the highest dose activity change, negative = inhibition, most hits filed as inhibitors | 0.56% of 390,000 active | AID 540317; also: nearly all actives have a fitted effect of over 70% in size
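AlphaScreen: HP1-beta (50 nM) preformed 30 min with biotin-H3(1-18)K9me3 peptide (50 nM) in PBS pH 7.4, 0.01% Tween-20. Compound added for 30 min at RT, then streptavidin donor/nickel chelate acceptor beads (10 ug/mL) for 30 min.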
JMJD2A Tudor: JMJD2A Tudor domain (human) inhibition; Potency, µM (titrated, usually from 114 µM), for the others: top-dose activity change, negative = inhibition, actives largely listed as inhibitors; O75164; AlphaScreen JMJD2A-Tudor / H3K4me3 peptide binding; 4.4% of 390,000 active; also: % is scaled to controls: 0 for no effect and ±100 for the full control effect; nearly all actives have a fitted effect of over 50% in size
BAZ2B inh: blocks human BAZ2B. Q9UIF8. AlphaScreen BAZ2B-H3K14Ac peptide displacement. Potency, µM (doses to about 114 µM), for the others: at the top dose activity change, negative = inhibition, actives largely listed as inhibitors. 4.4% of 360,000 active. AID 504333; also: % is scaled to controls: 0 for no effect and ±100 for the full control effect; nearly all actives have a fitted effect of over 60% in size
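AlphaScreen displacement of biotin-H3(5-23)K14Ac peptide (50 nM final) from BAZ2B (50 nM final) in PBS pH 7.4, 0.01% Tween-20; complex preformed 30 min RT, then compounds (top 110 uM) 30 min RT, beads 20 min dark.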
G9a block: blocks human histone lysine methyltransferase G9a. G9a H3K9 monomethylation, AlphaScreen, 2 h. Potency, µM (titrated, usually from 102 µM), for inactives: top-dose activity, negative = inhibition, most hits filed as inhibitors. 8.8% of 350,000 active; also: % is scaled to controls: 0 for no effect and ±100 for the full control effect; nearly all actives have a fitted effect of over 75% in size
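Step 1: enzyme (final 20 nM) with compound, 15 min RT. Step 2: substrate peptide 500 nM and SAM 20 uM, 2 h RT. Step 3: anti-H3K9me1 antibody and AlphaScreen beads, 10 min, then plate read.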
L3MBTL1 inh: inhibitors of human L3MBTL1; Q9Y468; AlphaScreen L3MBTL1–H3K9me1 peptide binding; Potency, µM (titrated, usually from 57.1 µM), without a hit: at the highest dose activity, negative = inhibition, actives largely listed as inhibitors; 0.66% of 230,000 active; AID 485360; also: % is scaled to controls: 0 for no effect and ±100 for the full control effect; nearly all actives have a fitted effect of over 60% in size
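L3MBTL1 50 nM + b-AHA-H3(1-15)K9me1 75 nM, 30 min RT; compound added, 30 min RT; streptavidin donor/Ni-chelate acceptor beads 10 ug/mL each final, 30 min RT dark; AlphaScreen read.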
Active calls of the source: *; ? = inconclusive; · = no result given; [ ] = dose if it differs, or a comment. Rows were chosen to be rich in hits. Some 10% of all compounds tested hit in one or more screens of this group. Calls follow the shape of the dose curve; as a rule, active = well fitted curve in the direction sought with a large enough effect; inconclusive = small, poorly fitted or top-dose-only effect, or another doubt; inactive = no such curve, though single readings can be large; an effect the other way counts as inactive or inconclusive. Potency is read from the fitted curve at half-maximal effect.

SMILES	GLS inh	HP1b binding inh	JMJD2A Tudor	BAZ2B inh	G9a block	L3MBTL1 inh
COc1cccc(CNC(=O)c2ccc(NC(=O)N3CCCCc4ccccc43)cc2)c1OC	2%	65%	2%	-3%	15%[59 µM]	·
COc1ccccc1OCC(=O)N1CCN(C(=O)COc2ccccc2OC)CC1	3%	28%	-20%	-14%	40µM*	·
COc1ccccc1C1c2c(-c3ccc(Cl)cc3)n[nH]c2C(=O)N1c1ccc(C)cc1 (stereo unspecified)	2%	22%	?	·	?	·
Cc1cc(NC(=O)CN2C(=O)c3ccccc3S2(=O)=O)no1	-1%	27%	-13%	-16%	25µM*	·
CCn1c(SCC(=O)c2ccc(OC)cc2)nnc1C1CC1	1%	-3%	100µM*	0%	15%[12.7 µM]	1%
c1ccc(COc2ccc(OCCCN3CCCCC3)cc2)cc1	-1%	?	40µM*	?	13µM*	·
CCN(CC)C(=O)[C@H]1C[C@H](CC(=O)NCCN2CCOCC2)C(=O)N2CCc3c([nH]c4cc(-c5ccco5)ccc34)[C@]12C	-1%	-1%	-34%	·	·	-4%
CCOCCc1nn2c(=O)cc(COC(=O)c3ccccc3Br)nc2s1	16%	30%	-14%	-22%	11%[59 µM]	·
COCCN(C/C=C/c1ccccc1)C/C=C/c1ccccc1	5%	?	1µM*	?	7.1µM*	-5%
Cn1c(=O)c2c(c3ccccc31)OC(=O)CC2c1ccc(C(F)(F)F)cc1 (stereo unspecified)	0%	33%	1%	-5%	-3%[59 µM]	·
O=C(Cc1ccc(F)cc1)NCCc1csc2nc(-c3ccc(Cl)cc3)nn12	0%	24%[57 µM]	-8%	5%	3%[59 µM]	·
O=C(O)CC1Sc2ccccc2NC1=O (stereo unspecified)	-4%	46%	-12%	-6%	?	13%
COc1ccc(/C=C/C(=O)NCC2COc3ccccc3O2)cc1OC (stereo unspecified)	2%	28%	-6%	-4%	5%	-8%
Cc1ccc(S(=O)(=O)Nc2ccc(S(=O)(=O)Nc3cc(C)nc(C)n3)cc2)cc1	3%	41%	1%	?	10µM*	4%
O=[N+]([O-])c1nn(-c2ccc3c(c2)OCCO3)n(O)c1=NC1CCCCCC1	3%	?	22µM*	14µM*	13µM*	·
Cn1c(Cc2ccccc2)nnc1SCC(=O)N1CCN(c2ccccc2)CC1	8%	31%	0%	13%	-38%[12.7 µM]	4%
CCN(CC)c1ccc(Nc2nc(N3CCOCC3)c3ccccc3n2)cc1	38%	-88%	18µM*	18µM*	2.2µM*	·
FC(F)(F)c1ccccc1NC(=S)Nn1cnnc1	-18%	?	-29%	-17%	7.1µM*	·
Cc1nn2c(C)c(C(=O)Nc3ccccc3)cnc2c1C#N	0%	13%	-12%	-1%	16µM*	·
COc1ccc(CCNC(=O)c2cnc3sc(N4CCOCC4)nn3c2=O)cc1	-8%	29%	-4%	-4%	-5%[59 µM]	·
Cc1cccc(NC(=O)c2cnn(-c3ccccc3)c2-n2cccc2)c1C	-17%	-5%	-14%	-6%	-15%[59 µM]	·
Cc1ccccc1-c1nnc(SCC(=O)N2CCCc3ccccc32)o1	1%	62%	29%	23%	4%[59 µM]	·
CCc1nc(SCC(=O)c2ccc3c(c2)OCCO3)c2ccccc2n1	2%	40%	0%	20%	8.9µM*	17%
Cn1cnc2cc(NCc3ccccc3O)ccc21	3%	3%	-27%	-28%	-1%	3%
CN(C)c1ccc(/C(=N\O)C(F)(F)F)cc1	14%	-3%	-33%	9%	-8%[59 µM]	11%
SMILES	GLS inh	HP1b binding inh	JMJD2A Tudor	BAZ2B inh	G9a block	L3MBTL1 inh
COCCCNC(=O)CN1C(=O)c2cccnc2Sc2ccccc21	-4%	29%	-5%	-1%	3%[59 µM]	·
CCOc1ccc(/C=C2/SC(=S)N(C(C(=O)O)c3ccccc3)C2=O)cc1OCC (stereo unspecified)	?	?	?	79µM*	45µM*	·
COc1ccc(CNC(=O)Cc2cccs2)cc1	0%	25%	-2%	-7%	·	·
CC(C)CCNC(=O)Cn1nc(N2CCN(c3ccccc3)CC2)ccc1=O	23%	37%	-9%	-3%	8%[59 µM]	·
CCN(CC)C(=O)CSc1nc2cc3c(cc2c(=O)n1Cc1ccc(C(=O)NCCc2ccc(OC)c(OC)c2)cc1)OCO3	0%	30%	-13%	-9%	-6%[59 µM]	·
N.N.O=C(O)C1(C(=O)O)CCC1.[Pt+2]	·	·	·	·	0.28µM*	·
COc1ccc(C2Nc3ccccc3C(=O)N2c2ccccc2F)cc1COc1ccc(NC(C)=O)cc1 (stereo unspecified)	·	-5%[57 µM]	-12%[57.1 µM]	·	·	·
CC(Oc1cccc(Cl)c1)C(=O)N(C)CC(=O)Nc1ccc(N2CCOCC2)cc1 (stereo unspecified)	23%	6%	-10%	-2%	40µM*	-3%
COc1ccc(Nc2oc(COc3ccccc3OC)nc2C#N)cc1	0%	-4%	?	?	?	-17%
N#Cc1c[nH]n2c(NC3CCCC3)c(-c3ccc(Cl)cc3)nc12	?	47%	-8%	-18%	?	·
CCOc1ccc(/C=N/NC(=O)C2(O)c3ccccc3-c3ccccc32)cc1	-10%	4%	89µM*	0%	36%[59 µM]	6%
CCC(=O)Nc1ccc(CC)cc1-c1nc2ccccc2n(CC(=O)Nc2ccccc2C)c1=O	-5%	33%	-9%	-13%	-34%[59 µM]	·
COC(=O)C1=C(C(=O)OC)SC(=C2C(=S)C(C)(C)N(C(=O)CC(C)C)c3ccccc32)S1	-7%	-77%	11µM*	4µM*	7.9µM*	·
O=C(COC(=O)c1ccc2ccccc2n1)Nc1ncc(C(F)(F)F)cc1Cl	-1%	30%	-10%	-1%	45µM*	·
C=CCc1cccc2cc(C(=O)Nc3ccc(F)cc3)c(=O)oc12	8%	9%	-20%	-10%	2%[59 µM]	-2%
O=C(CC(NC(=O)C(F)(F)F)c1ccccc1)Nc1nnc(CCc2ccccc2)s1 (stereo unspecified)	6%	-12%	-17%	9%	10µM*	-9%
Cc1nn(S(=O)(=O)c2ccc(F)cc2)c(C)c1S(=O)(=O)N1CCCCC1	4%	51%	-27%	-2%	22%[0.501 µM]	·
CC(=O)N1CCN(c2cc3c(cc2F)c(=O)c(C(=O)O)cn3C2CC2)CC1	-8%	29%	-8%	-39%	50µM*	6%
CC[C@@H]1OC(=O)C[C@H](O)[C@@H](C)[C@@H](O[C@H]2O[C@@H](C)[C@H](O[C@@H]3C[C@](C)(O)[C@H](O)[C@@H](C)O3)[C@@H](N(C)C)[C@@H]2O)[C@@H](C=O)C[C@@H](C)C(=O)/C=C/C(C)=C[C@@H]1CO[C@H]1O[C@@H](C)[C@H](O)[C@H](OC)[C@@H]1OC	21%	·	·	·	·	·
CC[n+]1c(/C=C(\C)OC)sc2ccccc21	-8%	41%	?	56µM*	?	-6%
Cn1c(=O)n(Cc2ccccc2)c(=O)c2c1nc1n2CCS1	11µM*	12%	-15%[57.1 µM]	-1%	-3%	-5%
Cc1ccc(Cn2cc(S(=O)(=O)c3cccc(C)c3)c(=O)c3cc(F)c(N4CCOCC4)cc32)cc1	1%	31%	-10%	-2%	-3%[59 µM]	·
CCc1cc2c(CN(C)Cc3ccccc3F)cc(=O)oc2cc1O	13%	-6%	-25%	-5%	50µM*	·
